Molecules are shown by their SMILES. Calls of active or inactive are those of the source.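 The calls were made as follows, unless noted: active = superoxide response below 65% of plate, a cut near 3 SD across the whole screen; inactive = the rest.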

Assay [1] is described as follows: reduced mouse 2C T cell binding to pMHC/ICAM-1 vesicles – MLPCN validation set, flow cytometry, LFA-1/ICAM-1 modulator project, pilot screen (AID 2523;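 active = response below a set limit, under 55% cells CD8-positive and vesicle-bound, and CD8 cells' 90th-percentile brightness under 279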;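 as to vesicle binding response: mean PE anti-B7-1 fluorescence of CD8+ cells relative to row control; 100% = QL9-loaded vesicles with DMSO vehicle in the same plate row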). The following applies: 2C mouse CD8+ T cells, at 7 µM, stronger effect = lower value; double positive events: measured here: CD8+/vesicle+ event percentage. On the technique in general: In flow cytometry, cells or beads pass a laser one at a time.

Assay [2] addresses Integrin beta-1 (Homo sapiens) + Integrin alpha-4 (Homo sapiens) (UniProt P13612+P05556). Put plainly: alpha4beta1 integrin LIBS antibody binding reduction – U937 cells, HUTS-21 mAb, flow cytometry, validation set, VLA-4 allosteric modulator project, pilot screen (AID 2674;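 active = inhibition above 50%, about 3 SD of the validation set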;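 also: antibody binding induced by the VLA-4 ligand LDV present at three times its Kd; 0% = LDV ligand with antibody and no compound and 100% = antibody without LDV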). The following applies: HUTS-21 LIBS mAb binding, at 6.7 µM, stronger effect = higher value, binding induced by LDV ligand.

Assay [3] can be described thus: calorie-restriction mimetic ROS inhibitors, yeast – validation compound set, pilot screen (AID 2706).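 Also: yeast exposed to compound for one week at 30 degrees C before staining; 100% = mean of all compound wells on the same plate.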 The following applies: S. cerevisiae aging, superoxide DHE fluorescence; at 10 µM, stronger effect = lower value.
Assay [4] has as its target Beta-adrenergic receptor kinase 1 (Homo sapiens) (UniProt P25098). Kind of assay: GRK2 binders displacing RNA aptamer, biochemical, validation, human GRK2, bead flow cytometry (AID 488806;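 active = aptamer binding inhibition above 30%, about 3 SD of noise from non-fluorescent compounds; inactive = inhibition at or below 30%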). To be noted: bead-bound GRK2, FAM-aptamer displacement, at 10 µM, stronger effect = higher value.
Assay [5] concerns the target Beta-2 adrenergic receptor (Homo sapiens) (UniProt P07550). Put plainly: agonist-induced loss of surface beta2AR – cell-based, FAP fluorogen, flow cytometry, validation set, pilot screen (AID 504459;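 active = percent response above 42, roughly 3 SD of non-fluorescent test compounds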;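 also: agonist-driven loss of surface beta2AR via internalization measured by FAP dye flow cytometry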). To be noted: Am2.2-beta2AR cells, at 10 µM, stronger effect = higher value.
Assay [6] concerns the target AP-2 complex subunit beta (Homo sapiens) (UniProt P63010). Put plainly: beta-arrestin/AP2 interaction blockers – biochemical, validation set, GST-AP2 beads, flow cytometry, pilot screen (AID 504541;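 active = inhibition above 54%, about 3 SD of non-fluorescent compounds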;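 also: AP2 carries R879A mutation and is captured from E. coli lysate; bead-bound FITC arrestin peptide fluorescence measuring arrestin peptide binding to AP2; 0% = DMSO wells and 100% = excess unlabeled arrestin peptide control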). To be noted: FITC arrestin peptide, at 10 µM, stronger effect = higher value, AP2 beta2 appendage fragment, R879A mutant.
The nature of assay [7]: cytosolic pH regulators acting via V-ATPase – S. cerevisiae, pHLuorin, HTS validation (AID 504600; in the data active = response above about 15%;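 also: plate controls were DMSO for no effect and reference compound for full effect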). The following applies: V-ATPase proton transport, at 10 µM, stronger effect = higher value.
In assay [8] the test system is anti-desmoglein-3 scFv antibody binding to human DSG3. Put plainly: blockers of pathogenic pemphigus antibody–desmoglein-3 binding – biochemical, validation compound set, bead-based, flow cytometry, pilot screen (AID 588368;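 active = binding below the plate cutoff, the plate median minus 3 SD, with a reading above zero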;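 also: signal is the median channel fluorescence of bead-bound GFP antibody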). The following applies: Protein G beads, DSG3-Fc, scFv-GFP binding, at 10 µM, stronger effect = lower value.
A short description of assay [9]: Nile Red efflux blockade in pump-expressing yeast – validation compound set, multiplex, phenotypic, pilot screen (AID 588506;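 active = efflux inhibition above 0.42, the validation set average plus 4 SD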;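 also: Nile Red retained in cells so higher fluorescence means more efflux inhibition; 0 = negative control wells and 1 = enniatin B 25 µM full block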). The following applies: S. cerevisiae pump-expressing triplex, Nile Red efflux flow cytometry; at 10 µM; stronger effect = higher value; the pumps come from Candida albicans.
Assay [10] addresses ATP-binding cassette sub-family B member 6 (Homo sapiens) (UniProt Q9NP58). Kind of assay: blockers of ABCB6-driven porphyrin uptake – K562-ABCB6 cells, flow cytometry, validation set, pilot screen (AID 588550;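 active = inhibition above the screen-wide mean plus 3 SD, about 51%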;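 also: 0% = DMSO wells and 100% = benzethonium chloride 70 µM positive control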). The following applies: K562-ABCB6 porphyrin accumulation, 1 h, at 10 µM, stronger effect = higher value.
Assay [11] in a line: AML differentiation inducers, ER-HoxA9 marrow cells – cell-based, GFP/MAC1 double positive, flow cytometry, validation set, primary screen (AID 588685;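 active = differentiation response of at least 50%, scaled between solvent and reference control, from cells with both markers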;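 also: compound exposure lasts four days before antibody staining and flow analysis; 0% = DMSO wells and 100% = 5 µM fulvestrant positive control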). The following applies: stronger effect = higher value, normalized: vehicle 0, fulvestrant 100.

AP-2 complex subunit beta (Homo sapiens), sequence (P63010 whole entry, looked up, the tested form may be a part, one chain of several): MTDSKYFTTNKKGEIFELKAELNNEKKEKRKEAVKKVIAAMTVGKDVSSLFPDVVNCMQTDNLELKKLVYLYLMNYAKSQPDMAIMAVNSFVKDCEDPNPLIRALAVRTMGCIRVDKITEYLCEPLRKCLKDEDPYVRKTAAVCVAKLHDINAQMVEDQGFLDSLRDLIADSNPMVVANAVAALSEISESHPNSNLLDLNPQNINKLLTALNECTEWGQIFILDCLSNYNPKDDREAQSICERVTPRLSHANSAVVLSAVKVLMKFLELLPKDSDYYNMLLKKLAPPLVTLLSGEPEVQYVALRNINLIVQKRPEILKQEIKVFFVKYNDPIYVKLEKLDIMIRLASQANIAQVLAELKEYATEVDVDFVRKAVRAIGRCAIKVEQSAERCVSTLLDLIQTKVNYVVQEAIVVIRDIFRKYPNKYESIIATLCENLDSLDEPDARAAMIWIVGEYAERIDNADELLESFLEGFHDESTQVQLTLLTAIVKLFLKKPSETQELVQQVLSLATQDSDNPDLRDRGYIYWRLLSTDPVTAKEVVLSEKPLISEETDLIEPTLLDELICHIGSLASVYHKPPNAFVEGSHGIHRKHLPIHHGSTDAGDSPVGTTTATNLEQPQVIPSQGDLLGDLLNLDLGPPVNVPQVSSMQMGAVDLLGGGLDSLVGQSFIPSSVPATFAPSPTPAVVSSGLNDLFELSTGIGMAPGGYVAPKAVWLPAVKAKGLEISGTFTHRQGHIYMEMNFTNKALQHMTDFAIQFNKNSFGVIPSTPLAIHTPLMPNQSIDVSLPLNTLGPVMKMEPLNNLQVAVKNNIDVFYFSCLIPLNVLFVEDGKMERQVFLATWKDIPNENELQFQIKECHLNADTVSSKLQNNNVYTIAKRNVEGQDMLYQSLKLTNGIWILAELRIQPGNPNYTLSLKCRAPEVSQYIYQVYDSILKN
Integrin beta-1 (Homo sapiens) + Integrin alpha-4 (Homo sapiens), sequence (P05556 whole entry, looked up): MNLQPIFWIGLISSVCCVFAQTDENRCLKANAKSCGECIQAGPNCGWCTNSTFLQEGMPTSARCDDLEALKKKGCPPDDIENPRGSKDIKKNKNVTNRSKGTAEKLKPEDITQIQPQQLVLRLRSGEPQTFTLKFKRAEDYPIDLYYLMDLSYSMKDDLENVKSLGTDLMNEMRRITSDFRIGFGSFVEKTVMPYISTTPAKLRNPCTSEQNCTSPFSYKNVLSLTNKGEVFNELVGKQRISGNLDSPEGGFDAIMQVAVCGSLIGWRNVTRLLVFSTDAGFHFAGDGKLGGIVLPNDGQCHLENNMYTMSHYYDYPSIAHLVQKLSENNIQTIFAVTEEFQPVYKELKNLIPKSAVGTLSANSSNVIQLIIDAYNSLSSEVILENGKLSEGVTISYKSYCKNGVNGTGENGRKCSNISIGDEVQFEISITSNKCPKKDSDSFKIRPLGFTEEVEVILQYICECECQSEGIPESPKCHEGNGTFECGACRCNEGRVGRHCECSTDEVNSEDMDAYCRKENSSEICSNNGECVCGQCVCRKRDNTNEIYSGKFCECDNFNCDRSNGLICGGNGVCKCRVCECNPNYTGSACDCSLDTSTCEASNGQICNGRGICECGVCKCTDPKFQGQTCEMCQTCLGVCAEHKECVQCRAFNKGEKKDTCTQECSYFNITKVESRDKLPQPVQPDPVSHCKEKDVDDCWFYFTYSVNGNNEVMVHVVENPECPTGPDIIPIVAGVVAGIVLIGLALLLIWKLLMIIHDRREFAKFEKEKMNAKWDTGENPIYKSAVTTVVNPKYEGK
Integrin beta-1 (Homo sapiens) + Integrin alpha-4 (Homo sapiens), sequence (P13612 whole entry, looked up): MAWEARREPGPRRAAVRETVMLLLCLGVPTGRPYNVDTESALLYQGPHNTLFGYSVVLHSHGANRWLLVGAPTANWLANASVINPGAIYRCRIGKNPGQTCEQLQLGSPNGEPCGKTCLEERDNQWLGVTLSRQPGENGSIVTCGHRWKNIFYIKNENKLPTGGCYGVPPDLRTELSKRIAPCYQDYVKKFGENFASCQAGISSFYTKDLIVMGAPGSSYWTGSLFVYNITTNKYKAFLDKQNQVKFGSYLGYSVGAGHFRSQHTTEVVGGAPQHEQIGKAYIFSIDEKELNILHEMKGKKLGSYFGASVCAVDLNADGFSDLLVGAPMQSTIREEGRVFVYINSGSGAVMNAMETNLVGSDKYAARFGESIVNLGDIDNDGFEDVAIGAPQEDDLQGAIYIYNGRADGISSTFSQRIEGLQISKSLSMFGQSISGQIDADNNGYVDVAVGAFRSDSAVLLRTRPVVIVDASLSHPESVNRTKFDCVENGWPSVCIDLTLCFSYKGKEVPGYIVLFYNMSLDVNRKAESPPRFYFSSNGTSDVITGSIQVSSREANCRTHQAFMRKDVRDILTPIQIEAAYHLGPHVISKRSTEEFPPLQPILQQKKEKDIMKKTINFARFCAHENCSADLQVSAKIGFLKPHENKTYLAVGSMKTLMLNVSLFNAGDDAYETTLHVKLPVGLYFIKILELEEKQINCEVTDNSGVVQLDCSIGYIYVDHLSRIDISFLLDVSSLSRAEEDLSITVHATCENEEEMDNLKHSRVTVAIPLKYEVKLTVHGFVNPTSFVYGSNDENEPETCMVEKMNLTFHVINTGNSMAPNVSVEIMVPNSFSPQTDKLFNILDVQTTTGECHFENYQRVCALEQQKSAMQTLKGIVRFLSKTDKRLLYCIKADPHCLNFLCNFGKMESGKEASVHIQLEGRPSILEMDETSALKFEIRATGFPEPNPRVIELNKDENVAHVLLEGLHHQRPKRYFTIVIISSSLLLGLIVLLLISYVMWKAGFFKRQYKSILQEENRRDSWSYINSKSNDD
Beta-adrenergic receptor kinase 1 (Homo sapiens), sequence (P25098 whole entry, looked up): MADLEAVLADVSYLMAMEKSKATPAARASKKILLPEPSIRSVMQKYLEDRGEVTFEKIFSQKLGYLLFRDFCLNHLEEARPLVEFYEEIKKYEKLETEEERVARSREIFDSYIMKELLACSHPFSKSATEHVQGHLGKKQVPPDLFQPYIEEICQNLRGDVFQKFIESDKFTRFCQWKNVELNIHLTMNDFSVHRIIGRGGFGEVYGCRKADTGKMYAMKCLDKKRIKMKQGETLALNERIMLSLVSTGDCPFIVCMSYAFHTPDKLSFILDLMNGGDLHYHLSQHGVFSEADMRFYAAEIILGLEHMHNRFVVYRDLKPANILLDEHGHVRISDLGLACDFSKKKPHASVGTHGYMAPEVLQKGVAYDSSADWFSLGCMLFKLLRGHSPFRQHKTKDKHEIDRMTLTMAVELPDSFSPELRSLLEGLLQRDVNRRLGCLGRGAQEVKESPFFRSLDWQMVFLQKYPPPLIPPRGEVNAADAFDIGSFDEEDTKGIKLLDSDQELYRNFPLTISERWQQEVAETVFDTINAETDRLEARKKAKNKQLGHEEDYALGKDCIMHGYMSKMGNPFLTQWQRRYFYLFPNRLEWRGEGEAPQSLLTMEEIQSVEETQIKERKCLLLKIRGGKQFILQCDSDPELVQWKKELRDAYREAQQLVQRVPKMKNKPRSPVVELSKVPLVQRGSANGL
ATP-binding cassette sub-family B member 6 (Homo sapiens), sequence (Q9NP58 whole entry, looked up): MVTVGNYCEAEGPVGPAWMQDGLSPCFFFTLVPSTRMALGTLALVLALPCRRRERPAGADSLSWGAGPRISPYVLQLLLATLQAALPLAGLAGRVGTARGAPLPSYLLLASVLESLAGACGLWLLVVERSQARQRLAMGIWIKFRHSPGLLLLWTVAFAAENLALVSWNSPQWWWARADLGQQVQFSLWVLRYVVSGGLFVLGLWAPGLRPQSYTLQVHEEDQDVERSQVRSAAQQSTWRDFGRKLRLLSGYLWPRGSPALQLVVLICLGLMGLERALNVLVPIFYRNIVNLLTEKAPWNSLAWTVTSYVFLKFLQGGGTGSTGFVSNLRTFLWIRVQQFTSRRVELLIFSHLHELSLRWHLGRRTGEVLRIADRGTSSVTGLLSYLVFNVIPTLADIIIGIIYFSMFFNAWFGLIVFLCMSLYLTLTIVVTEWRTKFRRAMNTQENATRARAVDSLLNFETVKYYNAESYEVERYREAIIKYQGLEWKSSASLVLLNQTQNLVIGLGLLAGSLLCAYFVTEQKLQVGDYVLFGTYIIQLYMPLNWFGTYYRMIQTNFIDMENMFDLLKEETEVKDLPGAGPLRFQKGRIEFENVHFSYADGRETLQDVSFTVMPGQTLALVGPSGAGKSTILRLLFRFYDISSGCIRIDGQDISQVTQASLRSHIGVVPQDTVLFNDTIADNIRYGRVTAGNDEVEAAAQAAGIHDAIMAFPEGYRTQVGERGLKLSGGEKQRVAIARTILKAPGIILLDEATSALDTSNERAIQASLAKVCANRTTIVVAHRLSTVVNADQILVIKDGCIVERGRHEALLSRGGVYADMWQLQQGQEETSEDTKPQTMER
Beta-2 adrenergic receptor (Homo sapiens), sequence (P07550 whole entry, looked up): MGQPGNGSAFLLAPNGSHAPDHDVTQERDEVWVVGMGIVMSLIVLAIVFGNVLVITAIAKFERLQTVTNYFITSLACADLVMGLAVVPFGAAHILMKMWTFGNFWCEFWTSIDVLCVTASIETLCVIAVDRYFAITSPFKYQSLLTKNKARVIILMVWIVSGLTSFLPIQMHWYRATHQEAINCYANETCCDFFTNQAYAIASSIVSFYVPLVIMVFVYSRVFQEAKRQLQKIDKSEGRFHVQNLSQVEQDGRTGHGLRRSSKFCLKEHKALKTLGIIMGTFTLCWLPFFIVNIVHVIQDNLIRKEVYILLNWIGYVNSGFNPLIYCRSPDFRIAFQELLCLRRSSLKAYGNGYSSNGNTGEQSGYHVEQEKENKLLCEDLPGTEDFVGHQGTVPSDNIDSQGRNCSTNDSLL

The compound `Cn1c2[n+](c3ccc(Cl)cc3c1=O)Cc1ccccc1-2` showed a double positive events in [1] of 69%. The vesicle binding response in assay [1] is 278% (inactive). Also, the inhibition in assay [2] was -13% (inactive); in [6], 1.06% (inactive); in [10], 10% (inactive). The superoxide response (% of plate) in [3] is 97.2% (inactive). In assay [4], the aptamer binding inhibition was 1% (inactive). The response in assay [5] is -8.51% (inactive); in [7] it was 7.46% (inactive). Besides, the binding (% of control) in assay [8] was 107% (inactive). Besides, the efflux inhibition (fraction of control) in assay [9] was 0.21 (inactive). In addition, the differentiation response in assay [11] is 20.6% (inactive).

As for `O=C(Nc1c(C(=O)O)[nH]c2ccccc12)NC1CCCCC1`, the double positive events in assay [1] came to 60.3%. In assay [1], the vesicle binding response was 190% (inactive). The inhibition in assay [2] was -17.3% (inactive); in assay [6], 3.04% (inactive); in assay [10], -3% (inactive). For the same compound, the superoxide response (% of plate) in assay [3] is 102% (inactive). For the same compound, the aptamer binding inhibition in assay [4] is 4% (inactive). The response in assay [5] was -18.9% (inactive); in assay [7], 5.33% (inactive). The binding (% of control) in assay [8] was 101% (inactive). The efflux inhibition (fraction of control) in assay [9] was -0.13 (inactive). Besides, the differentiation response in assay [11] is -4% (inactive).

With `Nc1ccc(N=Nc2ccccc2)c(N)n1`, in assay [1], the double positive events was 61.7%. Further, in [1], the vesicle binding response was 133% (inactive). Also, the results for the inhibition in [2], in assay [6] and in assay [10] were 28.7% (inactive), 4.28% (inactive) and 4% (inactive), respectively. In addition, the superoxide response (% of plate) in assay [3] is 114% (inactive). Further, the aptamer binding inhibition in assay [4] was 3% (inactive). Besides, the response in [5] is -11.9% (inactive); in assay [7], 6.54% (inactive). Also, the binding (% of control) in assay [8] is 103% (inactive). Moreover, in assay [9], the efflux inhibition (fraction of control) is -0.26 (inactive). In addition, the differentiation response in [11] was -5.97% (inactive).

`CCn1c(O)c(/C=C2\C=Nc3ccccc32)sc1=O` yielded a double positive events in assay [1] of 63.1%. Moreover, the vesicle binding response in assay [1] was 97.1% (inactive). In addition, the inhibition in [2] was -0.31% (inactive); in assay [6] it was -17.2% (inactive); in [10] it was 4% (inactive). Moreover, in assay [3], the superoxide response (% of plate) is 108% (inactive). Moreover, the aptamer binding inhibition in assay [4] was 1% (inactive). In addition, the response is -3.25% (inactive) in assay [5] and 0.06% (inactive) in [7]. Further, the binding (% of control) in [8] is 97.5% (inactive). Further, the efflux inhibition (fraction of control) in assay [9] was -0.44 (inactive). The differentiation response in assay [11] was -5.68% (inactive).

In the case of `CCC(=O)Oc1ccc(/C(CC)=C(\CC)c2ccc(OC(=O)CC)cc2)cc1`, the double positive events in [1] amounted to 67.2%. Further, in assay [1], the vesicle binding response was 174% (inactive). Further, the inhibition was 19.1% (inactive) in [2], -4.91% (inactive) in [6] and 11% (inactive) in [10]. The superoxide response (% of plate) in [3] was 94.7% (inactive). The aptamer binding inhibition in assay [4] is 3% (inactive). The values for the response in assay [5] and in assay [7] were -5.73% (inactive) and 2.77% (inactive), respectively. Moreover, the binding (% of control) in assay [8] is 84.1% (inactive). Also, the efflux inhibition (fraction of control) in assay [9] is -0.02 (inactive). Further, the differentiation response in assay [11] is -4.09% (inactive).

On to `CC(C)CC(=O)OC1C(N2CCOCC2)c2c(ccc(/C=C/C(=O)N3CCOCC3)c2O)OC1(C)C` (centres undefined), for which the double positive events in assay [1] was determined as 57.1%. Besides, in assay [1], the vesicle binding response was 158% (inactive). Besides, the inhibition in assay [2] is -3.16% (inactive); in assay [6], 35% (inactive); in assay [10], 5% (inactive). Besides, in [3], the superoxide response (% of plate) was 101% (inactive). In addition, the aptamer binding inhibition in assay [4] was -1% (inactive). Besides, the response in assay [5] was 84.7% (active); in assay [7] it was -2.63% (inactive). The binding (% of control) in [8] is 108% (inactive). Moreover, the efflux inhibition (fraction of control) in [9] was 0.37 (inactive). The differentiation response in [11] is 53.6% (active).

On to `CC[N+](C)(C)Cc1ccccc1Br`, for which the double positive events in assay [1] was 63.8%. Further, the vesicle binding response in assay [1] is 185% (inactive). Further, the inhibition in [2] is 8.25% (inactive); in [6] it was -11.2% (inactive); in assay [10] it was 2% (inactive). Besides, in assay [3], the superoxide response (% of plate) was 96.2% (inactive). In assay [4], the aptamer binding inhibition is 4% (inactive). For the same compound, the response in assay [5] was -19.8% (inactive); in [7], -30.5% (inactive). Besides, in assay [8], the binding (% of control) is 102% (inactive). The efflux inhibition (fraction of control) in assay [9] is 0 (inactive). Moreover, the differentiation response in [11] was -11.9% (inactive).

The term inhibition denotes the drop in the measured response relative to a control, in per cent.
